# Screening data from PubChem BioAssay.
# Shown are actives, neighbours in structure and some others; about 9.5% of the full set was active somewhere.
# NPSR antag: blocks cAMP signaling of the human neuropeptide S receptor; CHO-NPSR cells, cAMP TR-FRET, antagonist mode; Potency, µM (highest dose often 38.3 µM), inactives show at the top dose activity change, negative = inhibition, usual class: inhibitors; Q6W5P4; actives 1% (n = 220,000); also: nearly all actives have a fitted effect of over 50% in size
# Target sequence (Q6W5P4 whole entry, looked up): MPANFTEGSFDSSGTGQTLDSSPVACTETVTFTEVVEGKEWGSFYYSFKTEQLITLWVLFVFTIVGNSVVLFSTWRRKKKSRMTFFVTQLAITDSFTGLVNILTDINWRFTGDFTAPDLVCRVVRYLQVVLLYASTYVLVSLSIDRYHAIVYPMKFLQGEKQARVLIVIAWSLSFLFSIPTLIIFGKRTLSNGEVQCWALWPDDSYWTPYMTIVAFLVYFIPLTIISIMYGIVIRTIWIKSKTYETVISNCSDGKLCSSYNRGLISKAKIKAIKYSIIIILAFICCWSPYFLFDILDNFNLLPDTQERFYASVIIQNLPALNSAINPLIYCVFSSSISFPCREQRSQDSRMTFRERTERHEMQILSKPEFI
# ALDH1A1 block: ALDH1A1 (human) enzyme inhibition. Purified ALDH1A1, NADH fluorescence, propionaldehyde substrate. Potency, µM (doses to about 75.3 µM), for the others: at the top dose activity, negative = inhibition, most hits filed as inhibitors. actives 7.3% (n = 220,000); active = well fitted inhibition curve with a large enough effect, not every such curve was filed as active; inconclusive = small, poorly fitted or top-dose-only effect, or another doubt; inactive = no such curve, though single readings can be large or run the other way;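 also: plate controls were no enzyme wells and a reference inhibitor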
# Tau fibril ThT: blocks human tau fibril formation measured by thioflavin T. P10636. actives 2.1% (n = 270,000). recombinant tau K18 P301L, heparin-induced fibrillization, ThT fluorescence. Potency, µM (highest dose often 57.4 µM), without a hit: top-dose activity, negative = inhibition, usual class: inhibitors; also: nearly all actives have a fitted effect of over 55% in size
#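 Using a mix of unlabeled (15 uM) and Alexa 594-labeled (0.24 uM) tau K18 P301L, heparin-triggered fibrillization over 6 hr at 37 C was scored by ThT fluorescence.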
# Tau fibril FP: tau fibrillization inhibition (FP). actives 0.39% (n = 280,000). P10636. Potency, µM (titrated, usually from 57.7 µM), inactives show at the top dose activity, negative = inhibition, most hits filed as inhibitors. K18 P301L tau heparin fibrillization, Alexa594 FP, 6 h; also: nearly all actives have a fitted effect of over 55% in size
#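 FP of Alexa 594-tau after heparin (20 uM) induction. Substrate: human K18 P301L, 15 uM unlabeled, 0.24 uM labeled. Buffer 100 mM sodium acetate pH 7. 6 hr, 37 C.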
# HPGD block: HPGD (human) dehydrogenase inhibition. purified HPGD, NADH fluorescence kinetic, PGE2 substrate. Potency, µM, without a hit: top-dose activity change, negative = inhibition, actives largely listed as inhibitors. actives 4.3% (n = 150,000); active = well fitted inhibition curve with a large enough effect, not every such curve was filed as active; inconclusive = small, poorly fitted or top-dose-only effect, or another doubt; inactive = no such curve, though single readings can be large or run the other way
# Target sequence (P15428 whole entry, looked up): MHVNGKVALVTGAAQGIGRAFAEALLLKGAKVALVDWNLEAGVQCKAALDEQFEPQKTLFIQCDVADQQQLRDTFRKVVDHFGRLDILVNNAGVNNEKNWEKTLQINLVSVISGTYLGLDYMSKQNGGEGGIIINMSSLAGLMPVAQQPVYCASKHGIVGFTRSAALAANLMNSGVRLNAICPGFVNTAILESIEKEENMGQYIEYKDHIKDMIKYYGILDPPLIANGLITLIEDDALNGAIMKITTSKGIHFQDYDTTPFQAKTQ
#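 20 nM HPGD preincubated 15 min at room temperature with compound in 50 mM Tris-HCl pH 8, 0.01% Tween 20. Started with 1 mM NAD+ and 30 uM prostaglandin E2; NADH fluorescence (360/450 nm) read 5 times over 30-s intervals, last minus first.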
# Tau fluor counter: counter-screen for tau fibril formation inhibitors. actives 0.93% (n = 280,000). Potency, µM (series often up to 57.7 µM), without a hit: at the top dose activity change, negative = decrease. tau K18 P301L Alexa594 fluorescence, heparin fibrillization; also: nearly all actives have a fitted effect of over 55% in size
#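 Human tau K18 P301L (15 uM unlabeled, 0.24 uM Alexa 594-labeled) in 100 mM sodium acetate pH 7 with 20 uM heparin, 6 hr at 37 C. ThT 30 uM added, 1 hr ambient; Alexa 594 FP and total fluorescence read at 555/632 nm.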
# Active calls of the source: *; ? = inconclusive; · = no result given; [ ] = remark or other dose. Unless noted, calls follow the shape of the dose curve; as a rule, active = well fitted curve in the direction sought with a large enough effect; inconclusive = small, poorly fitted or top-dose-only effect, or another doubt; inactive = no such curve, though single readings can be large; an effect the other way counts as inactive or inconclusive. Unless noted, % is scaled to controls: 0 for no effect and ±100 for the full control effect; potency is read from the fitted curve at half-maximal effect.
SMILES,NPSR antag,ALDH1A1 block,Tau fibril ThT,Tau fibril FP,HPGD block,Tau fluor counter
COc1ccc(CCNc2nc3c(-c4cccc(C)c4)nnn3c3ccccc23)cc1OC,·,·,6%,-10%,·,-7%
COC(=O)C1=C(C)Nc2nnnn2C1c1ccco1 (stereo not given),-1%[46.1 µM],10µM*,-1%,2%,?,-4%
Cc1[nH]c2ccccc2c1C(=O)CN1CCCCC1C (stereo not given),-15%[46.1 µM],20µM*,11%,-4%,-19%,8%
COC(=O)c1cc(C(=O)Nc2nnc(CC(C)(C)C)s2)cc([N+](=O)[O-])c1,-26%,25µM*,4%,1%,16µM*,0%
Cc1cc2[nH]c(=S)[nH]c2cc1C,13%,28µM*,-11%,-3%,14µM*,-4%
CCOC(=O)c1sc2nc(C)cc(C)c2c1N,-2%[46.1 µM],?,?,6%,?,-7%
COc1cc(CNc2ccc(N3CCOCC3)cc2)cc(Br)c1OC,-7%,?,?,1%,·,-18%
Cc1cc([N+](=O)[O-])ccc1NC(=O)c1ccco1,-12%,16µM*,10%,-7%,·,7%
Cn1cc(/C=C2\SC(=S)N(NC(=O)c3ccccc3)C2=O)c2ccccc21,-22%,7%,?,25µM*,-7%,24%
Cc1cc(N2CCOCC2)nc2ccc(NC(=S)N3CCCCC3C)cc12 (stereo not given),-15%,?,11µM*,1%,·,16µM*[quencher]
CC(C)Cc1nccs1,·,-3%,·,·,-11%,·
Cc1ccc(S(=O)(=O)CCC(=O)OCc2ccc(Cl)c(Cl)c2)cc1,20%,?,-6%,1%,-14%,-13%
COc1ccc(C(=O)Nc2cc(C)on2)cc1[N+](=O)[O-],8%,0%,-11%,-11%,·,-10%
CC1=C(C#N)C(c2ccoc2)C(C(=O)OCc2ccccc2)=C(N)S1 (stereo not given),-1%[46.1 µM],28µM*,-17%,-5%,-18%,-21%
COc1cccc2c1Oc1ncccc1N(C(=O)CCC(=O)NCc1ccc(OC(C)C)cc1)C2,·,·,-6%,-9%,·,-11%
CCCCCOc1ccc(C(=O)N(Cc2ccccc2)C2CCS(=O)(=O)C2)cc1 (stereo not given),·,·,-10%,10%,·,-6%
CCOc1ccc(C(=O)c2cn(CC(=O)Nc3ccc(C)c(C)c3)c3ccc(OCC)cc3c2=O)cc1,·,·,0%,-16%,·,-4%
Cc1cccc(-c2nn3c(=O)cc(CN4CCN(S(=O)(=O)c5ccc(Cl)cc5)CC4)nc3s2)c1,·,·,-3%,0%,·,-3%
Cc1ccc(N=c2ssnc2Cl)cc1,-8%[46.1 µM],2.2µM*,14µM*,?,2.8µM*,-25%
CCOC(=O)c1ccc(COC(=O)c2ccc3c(c2)-c2ccccc2C3=O)cc1,-3%[46.1 µM],-3%,?,2%,-16%,-25%
Cc1ccc(C(C2=C(O)CC(C)(C)CC2=O)C2C(=O)CC(C)(C)CC2=O)o1 (stereo not given),-14%[46.1 µM],14µM*,-20%,-5%,3.5µM*,-5%
COc1cc(-c2nnc(SCc3cc(=O)oc4cc(C)ccc34)o2)cc(OC)c1OC,-24%[46.1 µM],6.3µM*,?,2%,?,-18%
C=C(C(C)=O)C(O)c1cccc(OC)c1 (stereo not given),·,15%,-6%,0%,-10%,-4%
O=C(CSCc1cccc(Cl)c1)NCc1ccc2c(c1)OCO2,-5%[46.1 µM],?,-4%,-6%,13µM*,-10%
O=C(NCc1ccco1)c1nc2ccccc2s1,-3%[46.1 µM],?,-6%,-8%,?,-7%
SMILES,NPSR antag,ALDH1A1 block,Tau fibril ThT,Tau fibril FP,HPGD block,Tau fluor counter
O=C(Nc1ccc(C(=O)O)cc1)Nc1cccc([N+](=O)[O-])c1,11%,5%,-17%,-6%,-7%,-25%
COc1ccc2nc(N(Cc3cccnc3)C(=O)c3ccc(Cl)cc3)sc2c1,·,·,-13%,-13%,·,-18%
O=Cc1ccc(Oc2cc(-c3ccccc3)nc(-c3ccccc3)n2)cc1,-34%,22µM*,?,1%,-7%,-5%
Cc1ccc(Cn2ccnc2SCC(=O)Nc2ccc3c(c2)OCCO3)cc1,·,·,-12%,3%,·,-22%
O=C(Nc1nccs1)c1csc2c1CCCC2,-8%[46.1 µM],?,-12%,-1%,25µM*,-11%
O=C1OC(c2cccc([N+](=O)[O-])c2)C2(CCCC2)C(=O)C12CCCCC2 (stereo not given),-46%,-5%,13%,5%,-17%,14%
O=C(NCc1ccccc1)c1ccccc1C(=O)c1ncc[nH]1,-4%,3%,7%,5%,·,7%
CC(=O)O[C@@H]1C(CO[Si](C)(C)C(C)(C)C)=C(Br)C(=O)[C@@H]2O[C@]12C,·,-11%,28µM*,?,?,-26%
COc1cc(/C=C2/SC(=S)N(C)C2=O)ccc1OC(=O)c1ccco1,-1%,-12%,?,2%,-17%,-4%
Nc1nc(SCC(=O)N2CCc3ccccc3C2)[nH]c(=O)c1-c1ccccc1,-4%[46.1 µM],22µM*,-12%,-2%,-26%,-3%
COc1ccc(NC(=O)CS(=O)(=O)c2cn(CC(=O)N3CCOCC3)c3ccccc23)cc1,13%,?,2%,-1%,·,5%
CCN1/C(=N\N)c2cccc3cccc1c23,-3%,?,7.9µM*,6%,·,?
Cc1ccc(C)c(NC(=O)CN2C(=O)CCc3ccccc32)c1,·,·,?,9%,·,-17%
Cc1ccc(C(=O)CC(=O)c2cc(Cl)ccc2O)cc1,-22%[46.1 µM],-2%,?,-14%,28µM*,?
CCOC(=O)c1ccc(N2CCN(c3cc(C)ccc3C)CC2)c(NC(=O)Nc2ccccc2)c1,·,·,-3%,-13%,·,-25%
Cc1ccc(N/N=C2/CCCNC2=O)cc1,17%[46.1 µM],22µM*,-12%,-10%,-15%,-6%
COc1ccc(-n2ncc(N(C)n3cccc3)c(Cl)c2=O)cc1,-18%[46.1 µM],2%,-23%,-9%,·,-19%
Brc1ccc(CSc2nnc(Cc3c[nH]c4ccccc34)o2)cc1,?,-6%,?,-6%,-11%,14µM*[quencher]
COc1ccc2nc(Nc3ccc4c(c3)OCO4)sc2c1,-3%[46.1 µM],-7%,?,1%,-24%,?
O=C(Nc1ccccc1-c1nc2ccccc2s1)c1cccnc1Cl,-24%[46.1 µM],?,-6%,-8%,?,-28%
COc1ccc(C(=O)NC(=S)Nc2ccc3c4c(cccc24)CC3)cc1OC,-3%,13µM*,-12%,-15%,-15%,-19%
CCN(CCn1cccn1)Cc1ccccc1OCC(O)CN1CCc2ccccc2C1 (stereo not given),0%,0%,-5%,-5%,·,0%
CCN(CC)c1cccc(OC2=NS(=O)(=O)c3ccccc32)c1,-16%[46.1 µM],22µM*,-8%,5%,·,-15%
CC(C)Oc1ccc(CNC(=O)c2cccc(NC(=O)N3CCSc4ncccc43)c2)cc1,·,·,-13%,-2%,·,-28%
